For 40 sequences, PBM binding z-score results are on record in the supplement of paper PMC6555819.

For the assay, the system named is VDR:RXRa (NR concentration 270 nM, RXRa partner concentration 90 nM). Description: PBM binding z-score (relative to random genomic background probes); higher = stronger binding; sequences stand for … in GC…GCGATTGACAGCGTAGAATGAAGG
How it is done:
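Protein-binding microarray (Agilent 4x180K custom design, double-stranded 60-nt probes: 5' GC cap, 34-nt variable region, 24-nt constant primer region; full probe sequence given). Purified or IVT nuclear receptor:RXRα heterodimers (3:1 NR:RXRα, mostly 270:90 nM) or homodimers were incubated for 1 h in PBS with 2% milk and no ligand, then detected with Alexa488 antibodies. Fluorescence from o1-orientation probes (~5 replicates averaged) was converted to z-scores against 500 random hg19 background probes. Variable regions are seed direct-repeat (DR0–DR5) sites, all their single-nucleotide variants and half-site ablations.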
The sequence AGTCAAAGTTCACTAGGTAACATAAGATTCAGCT registered a PBM binding z-score of 4.14.

For CAAACTAGGTCAAGAGGGCAAAGTCCGCTTCCCG, the PBM binding z-score turned out to be 3.46. As for GATAAAGGGTCAAGGCCAGAGTACGCGTATTGAT, the figure is 4.56; as for ATCTGTAGGTAACCAAGTTCAGTGAATGCCGAAC, 4.63; as for GGAACGAGGGAAAAGTTGATAGCATCTGTCGACG, -0.649. CGAACTAGGTCCTCCAGGACAGTGAATACATTGA had a PBM binding z-score of -0.247. For CCTTGTTGGTCAAGGTCACACACGCTATAGGTAC, the PBM binding z-score came to 3.83. With AGAACGAGGGCAATGAGTTGATAGTACGGGTGGC, the PBM binding z-score was found to be 5.53. In the case of TGTCAAAGTTCAACGGTAACGTAAGTATCCACAC it was 4.79; in that of ATACCAAGGTGATCGTGAGGTCGTTCATACTAAC, 3.58. In turn, CTACCAAGGTGAACAACGTCGTTGATTACTATTC yielded a PBM binding z-score of 0.38. Consider CAAACTAGGTCACGAAAGGTCAAAGACGAATGAC, for which the PBM binding z-score came out at 6.91. CGTTCAAGGTCAAGGTCAGTGAAAGAGACTCGAA had a PBM binding z-score of 5.

Regarding TAGCCTAGGTCAGAACGGGCCAGTATACGCTATA, the PBM binding z-score turned out to be 0.299. For the sequence ATCGAAAGGTCGCGGTGAGTATAGAGAAAGGGAA, the PBM binding z-score stood at 3.74. Sequence CCAGACAGGTGAAAGGTAACGCAGTCTGGTACGC returned a PBM binding z-score of 0.77. CCTGCTAGGTCAATGGTGAGCTAAAGCAGCTCGC registered a PBM binding z-score of 0.217.

ATCGAAAGGCCGACGAGGTGAGTATACACCGTTT had a PBM binding z-score of 0.176. In the case of GCTGCTAGGTCAAGTGATGGTCAGCTAAAGCTCG it was 1.63. Take AATACAGGGTCACTAGGCCAGAGAAGGTACGAAT: the PBM binding z-score stood at 4.08. Take CGTCCAAGGTGAGCAGGTCAGTGAAAGCGACGTG: the PBM binding z-score was found to be 0.0617.

TCTTGCAGGCCAGAGGGTCACTCAAGAGGTACGG returned a PBM binding z-score of 1.7.

Turning to ATATCTAGGTAAGACTCAGTTCAGTGAAGAACGC, the PBM binding z-score was found to be 0.941. As for GGAACGAGGGCACAGTTGATAGCATCTGTCGACG, the figure is 0.453; as for GCTCGGAGGATAAGGTCAGAGCTTTGTCCGTAGA, 1.15; as for CAAACTAGGTCACCGGAAGGTGAAAGTCCGCATG, 3.4. In the case of AGAATGAGGTTATACGTTGATCAGGGAAGAAAGT it was 1.39.

For AGAACGAGGGCACGCTGAGTTGAGAGCAGAGTAG, the PBM binding z-score turned out to be 1.59. CGTCAAAGTTCAAGGTAACGTAACAGAAAGCAGC gave a PBM binding z-score of 3.78. As for CGAACTAGGTCATTGACAGGACAGTTAATAGTAA, the figure is 2.16; as for CCAAGTTGGTCAAGGTCACACACGCTATAGGTAC, 4.79. Sequence TCTGCTAGGTCAACGATGGTCAGCTAGTCTGCTA had a PBM binding z-score of 1.43. Consider GGAACGAGGCCATTCGAGTTGATAGCATGGCGAT, for which the PBM binding z-score stood at 1.43. Regarding GATACAGGGTCAGCTAGAGGCCAGAGTTTGGAAA, the PBM binding z-score was 3.36. Regarding CCTAGCAGGCCTATCTGGGTCACTCAAGGCTTGA, the PBM binding z-score was 0.253. ATCTCTAGGTAACCTAGTTCAGTGAATGCCGAAC returned a PBM binding z-score of 1.96.

ACTAGCAGGCCAAGGGCCACTCAAGATTAGTCCG displayed a PBM binding z-score of -0.798.

Take CTCGAAATGTCGGTTGAGGTGAGTATACGGATAA: the PBM binding z-score was -0.148. AGAACGAGGGCCATGAGTTGATAGCACGGGTGGC: the PBM binding z-score came out at 0.196. Turning to ACTCGGAGGACTAAGGTCAGAGCTACGCCAGTGA, the PBM binding z-score was found to be 1.65.
